The results in this text go back to PubChem BioAssay AID588342 (National Center for Advancing Translational Sciences (NCATS), 2011).

The campaign covered roughly 360,000 compounds. About 25,000 (6.9%) were called active. Roughly 9% stayed inconclusive and do not appear here. Calls follow the shape of the dose curve; as a rule, active = well fitted inhibition curve with a large enough effect; inconclusive = small, poorly fitted or top-dose-only effect; inactive = flat fitted curve, though single readings scatter. The list comes from a sample in which actives are over-represented; it also holds similar structures and randomly drawn compounds. Entries that show only a call come without a potency.
Potency is read from the fitted curve at half-maximal effect.

Chain of Luciferin 4-monooxygenase (Photinus pyralis) (P08659 whole entry, looked up): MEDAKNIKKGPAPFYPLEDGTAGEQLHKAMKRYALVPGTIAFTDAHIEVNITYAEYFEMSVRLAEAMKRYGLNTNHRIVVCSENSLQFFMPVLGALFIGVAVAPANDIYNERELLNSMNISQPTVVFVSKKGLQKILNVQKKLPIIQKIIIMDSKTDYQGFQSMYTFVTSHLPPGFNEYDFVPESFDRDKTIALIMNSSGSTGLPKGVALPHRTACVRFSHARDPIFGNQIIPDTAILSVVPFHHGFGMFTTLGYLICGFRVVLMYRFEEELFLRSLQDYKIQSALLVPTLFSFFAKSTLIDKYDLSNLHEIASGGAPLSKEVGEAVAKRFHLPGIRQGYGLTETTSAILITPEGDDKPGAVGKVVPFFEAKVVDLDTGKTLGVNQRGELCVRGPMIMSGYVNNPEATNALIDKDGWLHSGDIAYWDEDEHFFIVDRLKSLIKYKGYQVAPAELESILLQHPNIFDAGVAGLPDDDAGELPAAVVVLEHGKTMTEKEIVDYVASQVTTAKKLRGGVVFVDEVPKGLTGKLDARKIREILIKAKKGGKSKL

The test deals with Luciferin 4-monooxygenase (Photinus pyralis) (UniProt P08659). Put plainly: qHTS profiling assay for firefly luciferase inhibitor/activator using purifed enzyme and Km concentrations of substrates (counterscreen for miR-21 project). Also: nearly all actives have a fitted effect of over 55% in size. To be noted: purified FLuc, luminescence inhibition; series mostly up to 57.5 µM. A digest of the protocol:
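Purified P. pyralis luciferase (10nM final) with 10uM D-luciferin and 10uM ATP (Km levels) in 50mM Tris acetate pH 7.5, 10mM Mg acetate, 0.01% Tween-20, 0.05% BSA; qHTS 6-point titration, ~60 µM downward; luminescence read.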
For `O=C(Nc1ccccc1)/C(=C\c1ccco1)NC(=O)c1ccco1`, the Potency entry is “inactive”. On the same count and under the same terms, with `COc1ccc2oc(-c3ccc(C)c(NC(=O)c4sc5ccccc5c4Cl)c3)nc2c1` the entry was “inactive”; with `S=C(c1ccc(-c2ccccc2)o1)N1CCCCC1`, 2.69 µM (active). As to `CSc1cccc(NC(=O)CN2C(=O)CCc3cc(S(=O)(=O)N4CCCCC4)ccc32)c1`, the Potency result is “inactive”. The same measure, in the same setting: then `O=C(OCC(=O)N1CCCCCC1)c1cnc(Cl)c(Cl)c1`, with “inactive”. The same measure, in the same setting: then `CC1CCN(C(=O)COC(=O)c2cc(=O)[nH]c3ccccc23)CC1`, with 10.7 µM (active); and `COc1ccccc1N1CCN(c2ncnc3onc(-c4ccc(F)cc4)c23)CC1`, with “inactive”; and `CCOC(=O)c1c(-c2ccc(C)cc2)csc1/N=C(\C)C1=C(O)c2ccccc2C1=O`, with 2.69 µM (active). For the molecule `Cc1nc(SCC(=O)N2CCN(c3ccccc3)CC2)[nH]c(=O)c1C`, the Potency result was “inactive”. Same read-out and setting: with `CCN(CC)Cc1cc(C(C)=O)ccc1O` the entry was “inactive”; with `COc1ccc(N2CCN(C3=NS(=O)(=O)C(c4cccc(Br)c4)=C3C)CC2)cc1`, “inactive”; with `Oc1c(Br)cccc1/C=N/Nc1c(F)c(F)c(F)c(F)c1F`, “inactive”. Turning to `O=C(Cc1c(F)cccc1Cl)N1CCN(C(=O)c2ccco2)CC1`, the Potency entry was “inactive”.

Take `Cc1cc(C(=O)N2CCN(c3ccccn3)CC2)c(C)o1`: the activity change, negative = inhibition is 3.1% [at 2.3 µM] (inactive). In the case of `COc1ccc(NC(=O)C2C3CCC(O3)C2C(=O)O)cc1OC` (stereo unspecified), the Potency entry is “inactive”. As for `Cc1cc(C)n(CCNS(=O)(=O)c2ccc(Cl)cc2)n1`, the Potency entry was “inactive”. Consider `O=C(CN1CCCSc2ccccc21)N1CCN(S(=O)(=O)c2cccc(F)c2)CC1`, for which the Potency entry was “inactive”. The same measure, in the same setting: with `CCOc1ccccc1-c1cc(C(=O)N2CCOCC2)c2ccccc2n1` the entry was “inactive”. On the same count and under the same terms, with `N#Cc1c(-c2ccccc2)cc(-c2ccccc2)nc1SCC(=O)O` the entry was “inactive”; with `CCc1ccc(N(CC)C(=O)CCn2cnc3onc(-c4ccc(F)cc4)c3c2=O)cc1`, “inactive”.

In the case of `O=C(NC(=S)Nc1ccc(S(=O)(=O)N2CCOCC2)cc1)c1ccccc1[N+](=O)[O-]`, the Potency entry was “inactive”.

Take `CC(C)(C)C(=O)Nc1ccc(C(=O)N/N=C/c2ccccc2OC(=O)c2ccc(Cl)cc2Cl)cc1`: the Potency entry is “inactive”. `O=C(Cc1ccc(Cl)cc1)Nc1ccc2nn(-c3ccc(Cl)cc3)nc2c1`: the Potency result is “inactive”. For `CCOC(=O)Cc1csc(NC(NC(=O)OCC)(C(F)(F)F)C(F)(F)F)n1`, the Potency entry is “inactive”. For `CCOc1ccc(NC(=O)NNC(=O)c2ccc(Cl)cc2Cl)cc1`, the Potency result was “inactive”. As to `COc1ccc(-n2nc(C(=O)NCCc3ccc(Cl)cc3)c3c4ccccc4n(C)c3c2=O)cc1Cl`, the Potency result is “inactive”. On to `COc1ccccc1C(CNC(=O)c1ccc(C)c(S(=O)(=O)N2CCCCC2)c1)N(C)C` (stereo unspecified), for which the Potency result is “inactive”.

Consider `Cc1nnc(SCC(=O)N2CCN(c3ccccc3)CC2)n1-c1ccccc1`, for which the Potency result is “inactive”. Same read-out and setting: with `O=C(c1ccc(F)cc1)n1cc(C(=S)N2CCOCC2)c2ccccc21` the entry was “inactive”; with `COc1ccc(C(=O)/C=C/c2cccnc2)c(OC)c1`, 19 µM (active).

With `COc1ccc(F)cc1C(=O)COC(=O)c1n[nH]c(=O)c2ccccc12`, the Potency result is “inactive”. For `COc1ccc(C(C(O)C(=O)c2c[nH]c3ccccc23)N2CCN(c3ccccc3)CC2)cc1` (stereo unspecified), the Potency entry is “inactive”. With `Cc1cccc(NS(=O)(=O)c2ccc([N+](=O)[O-])cc2)n1`, the Potency result is “inactive”. Consider `Cc1cc(C)c2oc(C(=O)Nc3ccc(S(=O)(=O)N(C)c4ccccc4)cc3)cc(=O)c2c1`, for which the Potency entry is “inactive”. On to `COc1ccc(C(C)(C)C)cc1NC(=O)CCN1C(=O)C2CCCCC2C1=O` (stereo unspecified), for which the Potency entry was “inactive”. With `Fc1ccc2nc(N3CCCCC3)sc2c1`, the Potency is 4.78 µM (active). Regarding `CCC(CC)c1nnc(NS(=O)(=O)Cc2ccccc2)s1`, the Potency entry was “inactive”. With `O=C(c1ccccc1F)N1CCC(c2nc3c(nnn3Cc3cccc(F)c3)c(=O)[nH]2)CC1`, the Potency entry was “inactive”. Turning to `O=C(Nc1ccc(Br)cc1)c1ccc(Br)c(S(=O)(=O)NCc2ccccc2)c1`, the Potency entry is “inactive”. As for `O=c1cccc(-c2ccc(Br)cc2)o1`, the activity change, negative = inhibition is 3.87% [at 2.3 µM] (inactive). Regarding `COC(=O)CN1C(=O)CSc2ccc(S(=O)(=O)Nc3cc(C)ccc3C)cc21`, the Potency result is “inactive”. With `CCCCn1cc(S(=O)(=O)c2ccc(OCC)cc2)c(=O)c2cc(OC)c(OC)cc21`, the Potency entry was “inactive”. With `Cc1cc(=O)n2[nH]c(-c3cccc(Cl)c3)cc2n1`, the Potency was 15.1 µM (active). As for `O=C(O)c1ccc(/C=N/NC(=S)NCc2ccccc2)cc1`, the Potency entry is “inactive”. The same measure, in the same setting: with `Cc1ccsc1/C=N/n1c(=S)[nH]nc(C)c1=O` the entry was “inactive”; with `CCn1ncc(C2=NOC(C(=O)Nc3ccccc3C(=O)OC)C2)c1C` (stereo unspecified), “inactive”; with `Cc1ccc(CSc2nc3cccnc3n2Cc2ccc(C(=O)NC3CC3)cc2)cc1`, 0.379 µM (active). For the molecule `COc1ccc(NC(=O)CCCN2C(=O)CCn3nc(-c4cn(C)c5ccccc45)cc32)cc1OC`, the Potency result is “inactive”.

In the case of `O=C1C(C=NCC2CCCO2)=C(O)c2ccccc21` (stereo unspecified), the Potency was 19 µM (active). `COc1ccc(C(=O)Nc2ccc(-n3nncc3-c3ccccc3)cc2)cc1OC`: the Potency entry is “inactive”. For the molecule `CCN(CC)c1ccc(/C=N/Nc2nc(C)cc(=O)[nH]2)cc1`, the Potency is 19 µM (active). Still for that read-out and setting: then `CCCOc1ccc(C(=O)Nc2ccc3oc(-c4cccc(Cl)c4Cl)nc3c2)cc1`, with “inactive”; and `O=C(N/N=C/c1sc(N2CCCCC2)nc1-c1cccs1)c1cccnc1`, with 21.3 µM (active). Regarding `COc1ccc(-c2cn3nc(N4CCC(C(=O)Nc5cccc(C)c5C)CC4)sc3n2)cc1`, the Potency result is “inactive”. With `COc1ccc(S(=O)(=O)N2CCN(C(C)C(=O)Nc3ccc(C(C)C)cc3)CC2)cc1` (stereo unspecified), the Potency entry is “inactive”. Consider `CCC(=O)N1c2ccc(S(=O)(=O)CCC(=O)N3CCN(c4ccccc4)CC3)cc2CC1C` (stereo unspecified), for which the Potency result is “inactive”. On the same count and under the same terms, then `O=C(c1ccc(F)cc1)n1c(=S)nc2ccccn21`, with 0.269 µM (active); and `COc1ccc(-c2csc(Cc3nc(O)cs3)n2)cc1`, with 2.69 µM (active). With `CCN(CC)S(=O)(=O)c1ccc(C)c(NC(=O)COc2ccc(Br)cc2Cl)c1`, the Potency entry is “inactive”. For the molecule `COc1ccc2nc(N3CCCC(O)C3)c(C#N)cc2c1` (stereo unspecified), the Potency was 7.57 µM (active).

With `O=C(COc1ccc(Cl)cc1)Nc1ccccc1OCc1cc(=O)n2ccccc2n1`, the Potency result was “inactive”. Turning to `COc1ccc(CCNC(=O)COC(=O)C2CC2C)cc1` (stereo unspecified), the Potency result is “inactive”.

For `O=C(N/N=C/c1ccc2c(c1)OCO2)c1ccc(Cn2cc([N+](=O)[O-])cn2)o1`, the Potency is 6.75 µM (active).

As to `Nc1ccc(C(=O)N2CCN(S(=O)(=O)c3ccc(Cl)cc3)CC2)cc1[N+](=O)[O-]`, the Potency entry was “inactive”. As to `COc1cc(CNC(=O)c2cc3n(n2)CCCN(Cc2cccc(F)c2)C3=O)cc(OC)c1OC`, the Potency result was “inactive”. For the molecule `COc1ccc(NC(=O)C2CCCN(S(=O)(=O)c3cccc4nonc34)C2)cc1Cl` (stereo unspecified), the Potency entry is “inactive”.
